Columns and labels:
[1] = target: T1, Muscle, skeletal receptor tyrosine-protein kinase (Homo sapiens) (UniProt O15146); settings: at 1 µM
T1 sequence (whole entry): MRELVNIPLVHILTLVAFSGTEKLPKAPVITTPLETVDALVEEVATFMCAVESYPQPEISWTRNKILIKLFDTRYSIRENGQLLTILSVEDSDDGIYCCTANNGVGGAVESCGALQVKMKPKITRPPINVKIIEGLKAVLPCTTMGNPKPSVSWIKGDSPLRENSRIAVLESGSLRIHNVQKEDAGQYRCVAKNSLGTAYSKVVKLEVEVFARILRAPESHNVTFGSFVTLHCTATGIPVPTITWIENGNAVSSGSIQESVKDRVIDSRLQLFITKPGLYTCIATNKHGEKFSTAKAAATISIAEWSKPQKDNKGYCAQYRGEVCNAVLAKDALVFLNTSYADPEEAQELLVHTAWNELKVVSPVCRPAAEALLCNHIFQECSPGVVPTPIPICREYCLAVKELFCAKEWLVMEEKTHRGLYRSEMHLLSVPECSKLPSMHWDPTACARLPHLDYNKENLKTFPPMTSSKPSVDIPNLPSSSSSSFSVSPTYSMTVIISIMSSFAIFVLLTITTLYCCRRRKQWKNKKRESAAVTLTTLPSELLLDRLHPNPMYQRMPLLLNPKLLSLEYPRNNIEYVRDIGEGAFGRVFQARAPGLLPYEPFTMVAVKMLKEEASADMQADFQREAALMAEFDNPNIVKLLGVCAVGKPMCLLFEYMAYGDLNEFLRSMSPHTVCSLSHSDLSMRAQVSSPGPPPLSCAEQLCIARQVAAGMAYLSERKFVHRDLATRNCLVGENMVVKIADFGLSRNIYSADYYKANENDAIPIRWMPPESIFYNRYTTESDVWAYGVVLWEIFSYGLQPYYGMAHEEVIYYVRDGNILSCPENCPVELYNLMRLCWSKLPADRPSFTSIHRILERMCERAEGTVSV

[2] = target: T1, Muscle, skeletal receptor tyrosine-protein kinase (Homo sapiens); settings: at 10 µM
[3] = target: T2, Serine/threonine-protein kinase Nek11 (Homo sapiens) (UniProt Q8NG66); settings: at 1 µM
T2 sequence (whole entry): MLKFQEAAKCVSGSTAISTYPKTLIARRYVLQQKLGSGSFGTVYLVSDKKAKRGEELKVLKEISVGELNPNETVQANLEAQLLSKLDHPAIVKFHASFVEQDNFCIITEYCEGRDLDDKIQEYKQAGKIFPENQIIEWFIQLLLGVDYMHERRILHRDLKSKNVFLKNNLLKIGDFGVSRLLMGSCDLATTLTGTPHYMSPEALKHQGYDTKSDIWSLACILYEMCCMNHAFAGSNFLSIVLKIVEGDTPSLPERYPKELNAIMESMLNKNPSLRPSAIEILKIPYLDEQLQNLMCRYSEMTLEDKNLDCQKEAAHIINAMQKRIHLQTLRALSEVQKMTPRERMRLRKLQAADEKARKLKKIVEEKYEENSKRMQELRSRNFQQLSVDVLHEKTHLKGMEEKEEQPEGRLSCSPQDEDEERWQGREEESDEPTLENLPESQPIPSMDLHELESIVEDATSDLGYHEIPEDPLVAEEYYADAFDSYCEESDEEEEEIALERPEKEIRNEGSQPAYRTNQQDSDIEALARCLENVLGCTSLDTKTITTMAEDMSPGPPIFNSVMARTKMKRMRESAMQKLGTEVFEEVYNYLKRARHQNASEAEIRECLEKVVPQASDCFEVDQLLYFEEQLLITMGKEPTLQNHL

[4] = target: T2, Serine/threonine-protein kinase Nek11 (Homo sapiens); settings: at 10 µM
[5] = target: T3, Serine/threonine-protein kinase Nek2 (Homo sapiens) (UniProt P51955); settings: at 1 µM
T3 sequence (whole entry): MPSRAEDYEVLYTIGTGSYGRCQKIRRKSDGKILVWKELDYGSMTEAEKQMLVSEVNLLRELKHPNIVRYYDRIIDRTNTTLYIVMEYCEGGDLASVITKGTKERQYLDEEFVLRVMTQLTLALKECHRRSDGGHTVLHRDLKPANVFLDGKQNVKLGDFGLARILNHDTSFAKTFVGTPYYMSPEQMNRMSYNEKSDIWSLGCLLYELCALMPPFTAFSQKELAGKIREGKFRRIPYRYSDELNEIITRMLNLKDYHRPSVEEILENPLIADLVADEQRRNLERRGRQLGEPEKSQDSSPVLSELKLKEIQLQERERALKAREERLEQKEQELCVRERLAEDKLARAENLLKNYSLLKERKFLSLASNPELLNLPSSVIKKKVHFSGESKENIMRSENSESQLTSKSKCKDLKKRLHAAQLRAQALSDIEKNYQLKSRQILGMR

[6] = target: T3, Serine/threonine-protein kinase Nek2 (Homo sapiens); settings: at 10 µM
[7] = target: T4, Serine/threonine-protein kinase Nek3 (Homo sapiens) (UniProt P51956); settings: at 1 µM
T4 sequence (whole entry): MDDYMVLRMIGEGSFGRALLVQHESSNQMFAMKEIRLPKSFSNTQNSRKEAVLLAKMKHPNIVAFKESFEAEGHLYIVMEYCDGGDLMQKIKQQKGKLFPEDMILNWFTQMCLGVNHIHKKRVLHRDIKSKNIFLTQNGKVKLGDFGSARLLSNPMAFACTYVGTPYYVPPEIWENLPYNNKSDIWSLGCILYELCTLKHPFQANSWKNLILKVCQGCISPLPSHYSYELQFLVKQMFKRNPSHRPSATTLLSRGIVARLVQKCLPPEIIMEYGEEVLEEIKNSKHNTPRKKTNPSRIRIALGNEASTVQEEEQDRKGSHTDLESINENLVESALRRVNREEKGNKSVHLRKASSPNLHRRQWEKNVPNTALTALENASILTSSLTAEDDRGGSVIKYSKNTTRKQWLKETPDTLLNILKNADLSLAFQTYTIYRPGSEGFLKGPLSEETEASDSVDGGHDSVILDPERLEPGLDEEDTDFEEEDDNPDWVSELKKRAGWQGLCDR

[8] = target: T4, Serine/threonine-protein kinase Nek3 (Homo sapiens); settings: at 10 µM
[9] = target: Serine/threonine-protein kinase tousled-like 2 (Homo sapiens) (UniProt Q86UE8); settings: at 1 µM
Chain of Serine/threonine-protein kinase tousled-like 2 (Homo sapiens) (Q86UE8 whole entry, looked up): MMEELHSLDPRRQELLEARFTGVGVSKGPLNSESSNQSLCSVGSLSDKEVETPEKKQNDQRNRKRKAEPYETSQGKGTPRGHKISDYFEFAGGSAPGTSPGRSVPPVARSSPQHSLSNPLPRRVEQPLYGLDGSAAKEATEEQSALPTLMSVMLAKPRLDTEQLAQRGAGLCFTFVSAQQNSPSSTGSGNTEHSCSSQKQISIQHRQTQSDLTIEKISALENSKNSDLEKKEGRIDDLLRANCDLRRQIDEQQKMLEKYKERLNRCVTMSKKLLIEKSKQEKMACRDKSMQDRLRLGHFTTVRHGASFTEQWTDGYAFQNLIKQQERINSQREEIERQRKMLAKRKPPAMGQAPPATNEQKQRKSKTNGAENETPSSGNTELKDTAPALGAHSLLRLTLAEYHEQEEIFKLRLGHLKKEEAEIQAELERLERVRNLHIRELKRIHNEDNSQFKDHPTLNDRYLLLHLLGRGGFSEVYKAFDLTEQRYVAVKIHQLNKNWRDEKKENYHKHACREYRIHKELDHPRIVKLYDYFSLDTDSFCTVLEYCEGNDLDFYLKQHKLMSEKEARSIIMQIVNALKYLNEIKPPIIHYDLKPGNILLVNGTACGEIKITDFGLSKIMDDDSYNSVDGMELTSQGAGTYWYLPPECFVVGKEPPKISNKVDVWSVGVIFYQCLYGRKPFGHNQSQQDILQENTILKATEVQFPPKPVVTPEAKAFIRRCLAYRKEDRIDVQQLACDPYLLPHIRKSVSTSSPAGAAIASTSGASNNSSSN

[10] = target: Serine/threonine-protein kinase tousled-like 2 (Homo sapiens) (UniProt Q86UE8); settings: at 10 µM

Compound	residual activity [1] [%]	residual activity [2] [%]	residual activity [3] [%]	residual activity [4] [%]	residual activity [5] [%]	residual activity [6] [%]	residual activity [7] [%]	residual activity [8] [%]	residual activity [9] [%]	residual activity [10] [%]
COc1cc2ncnc(N3CCN(C(=O)Nc4ccc(Oc5ccccc5)cc4)CC3)c2cc1OC	71	49	110	115	81	82	110	87	88	88
COc1ccc(OC)c2c(=S)c3ccccc3[nH]c12	89	85	70	54	98	95	74	91	84	87
O=Nc1c(-c2c(O)[nH]c3ccccc23)[nH]c2ccccc12	58	5	70	18	93	83	86	94	60	14
O=C1Nc2cc(Br)ccc2/C1=C1/Nc2ccccc2/C1=N\O	80	84	69	45	89	86	65	70	81	48
Cn1nc2c3c(cccc31)C(=O)c1ccccc1-2	75	81	48	55	95	84	74	91	95	–
CNc1cc2c(Nc3cccc(Br)c3)ncnc2cn1	105	93	109	103	78	109	106	63	99	93
O=C(Nc1cccc(Nc2nccc(Nc3cccc(C(F)(F)F)c3)n2)c1)C1CC1	88	3	90	80	94	101	88	33	109	93
COc1ccc(C(=O)Nc2sc3c(c2C(N)=O)CCCC3)cc1OC	92	84	77	96	80	103	110	72	95	87
Oc1ccc(-c2nc(-c3ccc(F)cc3)c(-c3ccncc3)[nH]2)cc1	92	77	85	66	127	99	85	104	112	100
Nc1cccc(-c2cc3c(Oc4cccc(O)c4)ncnc3[nH]2)c1	73	17	54	25	97	71	42	23	90	87
CN(C)c1ccc(/C=C2\C(=O)Nc3ccccc32)cc1	94	25	90	90	94	113	111	75	98	97
NC(=O)c1ccc2[nH]c(-c3ccc(Oc4ccc(Cl)cc4)cc3)nc2c1	84	63	54	33	82	82	75	91	86	82
CO[C@H]1[C@@H](OC)C[C@H](C)[C@@H](OC)C2=CC(=O)C=C(NC(=O)/C(C)=C/C=C/[C@H](OC)[C@@H](OC(N)=O)/C(C)=C/[C@@H]1C)C2=O	104	85	97	97	95	84	101	76	90	95
CC[n+]1c(/C=C/N(C)c2ccccc2)n(-c2ccccc2)c2ccc(-c3nc4ccccc4s3)cc21	114	58	71	99	83	123	116	92	109	80
COc1ccc(CNc2nc(N(CCO)CCO)nc3c2ncn3C(C)C)cc1	86	73	53	64	90	85	71	90	83	85
Cn1cc(/C=C2\C(=O)Nc3ccc(S(N)(=O)=O)cc32)c2ccccc21	69	28	83	90	79	26	72	19	87	43
O=C1NC(=O)/C(=C/c2ccc3c(c2)OC(F)(F)O3)S1	110	89	80	82	97	94	117	88	112	97

Compound	residual activity [1] [%]	residual activity [2] [%]	residual activity [3] [%]	residual activity [4] [%]	residual activity [5] [%]	residual activity [6] [%]	residual activity [7] [%]	residual activity [8] [%]	residual activity [9] [%]	residual activity [10] [%]
Cc1ccc(S(=O)(=O)/C=C/C#N)cc1	85	96	72	81	97	90	90	98	87	89
O=C1NC(=O)c2c1c1c3ccccc3[nH]c1c1[nH]c3cc(Br)ccc3c21	104	90	62	73	91	88	85	92	85	86
COc1cccc(-c2cc(=O)c3ccccc3o2)c1N	104	97	64	78	98	102	93	101	98	101
C[C@@H](N)[C@H]1CC[C@H](C(=O)Nc2ccncc2)CC1	103	101	99	96	120	102	120	120	93	94
Nc1nc(Nc2ccc(S(N)(=O)=O)cc2)nn1C(=S)Nc1c(F)cccc1F	0	0	51	30	91	71	6	3	4	-1
Oc1c2ccccc2c2c3c(cccc13)N=N2	60	24	50	47	86	81	70	79	71	38
COc1ccc(S(=O)(=O)N(CCO)c2ccccc2CN(C)C/C=C/c2ccc(Cl)cc2)cc1	79	79	95	109	105	102	80	92	92	85
CC(=O)O/N=C1\C(=C2\C(=O)Nc3cc(Br)ccc32)Nc2ccccc21	73	51	60	67	101	87	82	84	92	86
CCOc1cc2ncnc(Nc3cccc(Br)c3)c2cc1OCC	95	70	104	89	77	93	118	88	98	95
Oc1n[nH]c2nnc(-c3c(-c4ccccc4)nn4ccccc34)cc12	87	84	56	74	95	93	77	103	83	82
CO[C@H]1C[C@@H]2CC[C@@H](C)[C@@](O)(O2)C(=O)C(=O)N2CCCC[C@H]2C(=O)O[C@H]([C@H](C)C[C@@H]2CC[C@@H](O)[C@H](OC)C2)CC(=O)[C@H](C)/C=C(\C)[C@@H](O)[C@@H](OC)C(=O)[C@H](C)C[C@H](C)/C=C/C=C/C=C/1C	87	86	97	112	83	81	113	64	92	83
COc1cc2ncnc(Nc3ccc(O)c(Br)c3)c2cc1OC	77	63	50	64	73	83	106	81	86	76
O=c1cc(-c2cccc3c2Sc2ccccc2S3)oc(N2CCOCC2)c1	106	96	93	64	96	92	92	99	96	96
CC#CC(=O)Nc1cc2c(Nc3ccc(F)c(Cl)c3)ncnc2cn1	100	84	70	99	73	95	107	84	102	87
CCN(CC)C(=O)c1ccc(Nc2nc(OCC3CCCCC3)c3nc[nH]c3n2)cc1	32	4	67	41	68	11	47	18	–	–
Oc1ccc(Nc2nc(-c3ccc(Cl)cc3)cs2)cc1	112	91	72	40	116	97	106	111	104	103
